Assay outcomes as filed in PubChem.
Shown are actives, neighbours in structure and some others; about 1.2% of the full set was active somewhere.
PglD inh: PglD (C. jejuni) enzyme inhibition; purified PglD enzyme, DTNB colorimetric CoA detection; inhibition, % at 12.5 µM; hit rate 0.098% among 360,000; in the data active = inhibition above about 16%, passing the limit was not always enough; inconclusive = no clear call, values can overlap the other calls
NSD2 HMT inh: blocks human histone methyltransferase NSD2. O96028. NSD2 peptide methylation, AlphaScreen, 120 min. inhibition, % at 12.5 µM. hit rate 0.54% among 310,000. AID 743445; in the data active = inhibition above about 50%
Target sequence (O96028 whole entry, looked up): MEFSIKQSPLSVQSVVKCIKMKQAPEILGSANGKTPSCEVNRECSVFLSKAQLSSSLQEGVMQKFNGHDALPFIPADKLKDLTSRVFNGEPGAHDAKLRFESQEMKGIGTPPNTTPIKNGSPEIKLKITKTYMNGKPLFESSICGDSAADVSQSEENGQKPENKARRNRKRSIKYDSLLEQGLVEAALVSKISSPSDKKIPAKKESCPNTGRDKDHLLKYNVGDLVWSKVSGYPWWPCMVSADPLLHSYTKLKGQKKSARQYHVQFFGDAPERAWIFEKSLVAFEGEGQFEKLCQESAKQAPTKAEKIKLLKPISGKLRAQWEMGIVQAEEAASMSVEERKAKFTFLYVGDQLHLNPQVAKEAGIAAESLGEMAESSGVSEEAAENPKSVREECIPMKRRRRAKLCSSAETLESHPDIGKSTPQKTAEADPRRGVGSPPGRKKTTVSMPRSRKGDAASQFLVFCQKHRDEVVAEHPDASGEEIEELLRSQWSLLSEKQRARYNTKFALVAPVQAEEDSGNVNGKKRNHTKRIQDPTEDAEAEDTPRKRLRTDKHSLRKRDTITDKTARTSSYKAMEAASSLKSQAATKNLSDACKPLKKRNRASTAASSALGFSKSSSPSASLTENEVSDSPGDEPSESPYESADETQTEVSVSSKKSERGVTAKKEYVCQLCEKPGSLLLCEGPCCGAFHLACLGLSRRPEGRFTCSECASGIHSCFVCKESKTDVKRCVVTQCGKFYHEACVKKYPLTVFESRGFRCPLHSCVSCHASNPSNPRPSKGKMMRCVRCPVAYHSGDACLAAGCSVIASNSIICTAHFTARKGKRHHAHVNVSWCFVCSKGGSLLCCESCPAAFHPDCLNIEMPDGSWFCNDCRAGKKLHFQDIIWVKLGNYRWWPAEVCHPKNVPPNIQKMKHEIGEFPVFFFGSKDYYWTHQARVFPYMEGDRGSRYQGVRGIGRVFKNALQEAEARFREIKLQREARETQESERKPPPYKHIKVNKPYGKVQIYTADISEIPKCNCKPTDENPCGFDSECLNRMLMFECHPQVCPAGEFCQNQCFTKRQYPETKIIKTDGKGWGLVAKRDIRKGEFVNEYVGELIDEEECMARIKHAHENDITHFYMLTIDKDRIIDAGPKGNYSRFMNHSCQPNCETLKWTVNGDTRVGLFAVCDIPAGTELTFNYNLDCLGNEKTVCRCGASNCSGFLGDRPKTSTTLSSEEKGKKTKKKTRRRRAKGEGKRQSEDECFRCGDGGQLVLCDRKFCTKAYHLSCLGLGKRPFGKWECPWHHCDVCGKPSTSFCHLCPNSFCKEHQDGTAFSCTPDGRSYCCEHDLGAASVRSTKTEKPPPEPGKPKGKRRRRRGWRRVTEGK
miR122 inh: inhibitors of miR-122 in Huh7 cells; activation (reporter increase), % at 12.5 µM; AID 602342; hit rate 0.3% among 340,000; Huh7 miR-122 Renilla luciferase sensor, 48 h; neutral wells = 0, positive control = 100;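 active = mean replicate activation score at least 90 and every replicate individually at or above 90; inconclusive = only one of the two criteria met; inactive = neither criterion met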;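 also: higher luciferase means less miR-122 activity so hits act as miR-122 inhibitors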
Statin myotox sup: suppressors of simvastatin-induced myotoxicity in C2C12 myotubes. ATP luminescence, 48 h; scaled: DMSO 0, geranylgeraniol control 100. rescue of ATP level, % at 7.49 µM. hit rate 0.78% among 330,000. AID 602340;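 active = mean ATP rescue above about 67%, or every replicate alone reaching that limit, limit read from the data, passing the limit was not always enough; inconclusive = no clear call, values can overlap the other calls; inactive = mean under the limit and some replicate under it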;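 also: myotubes were challenged with 10 µM simvastatin during compound exposure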
AlphaScreen art: AlphaScreen assay artifact in NSD2 counter-screen; AlphaScreen artifact counterscreen, preloaded methylated H4 peptide; AC35, µM (top dose mostly 10 µM); shares compounds with NSD2 HMT inh; hit rate 9.4% among 1,500; call rule not given here
A number is an active result; – = inactive; ? = inconclusive; · = not tested or not shown.

SMILES | PglD inh | NSD2 HMT inh | miR122 inh | Statin myotox sup | AlphaScreen art
COc1ccc(S(=O)(=O)Nc2ccc3c(c2)C(=O)N([C@H](C)CO)C[C@@H](C)[C@H](CN(C)C(=O)Cc2ccccc2)OCCCC[C@H](C)O3)cc1 | – | · | – | · | ·
O=C(O)c1ccccc1NS(=O)(=O)c1ccc(NN=Cc2ccc(F)cc2)c([N+](=O)[O-])c1 | · | – | – | · | ·
COc1ccc(-c2nnc(SCC(=O)c3ccc(O)cc3O)o2)cc1 | – | 81 | · | – | –
O=S(=O)(Nc1nc(-c2ccco2)c(-c2ccco2)s1)c1ccc(F)cc1F | – | 100 | – | – | –
CC(=O)c1c(C)[nH]c(C(=O)Nc2ccc(C)cc2Br)c1C | – | 72 | – | – | –
CCOC(=O)C1=C(C)N=c2s/c(=C/c3cccc([N+](=O)[O-])c3O)c(=O)n2C1c1ccccc1 (configuration not stated) | – | 63.1 | · | – | 8.65µM
CCCCn1c(NS(=O)(=O)c2ccc(C)cc2)c(S(=O)(=O)c2ccccc2)c2nc3ccccc3nc21 | – | 127 | – | – | –
N#Cc1cc(-c2ccccc2)nnc1Oc1ccccc1Cl | – | 71 | – | · | –
COc1ccccc1NC(=O)N[C@@H]1CC[C@@H](CC(=O)N2CCC(Cc3ccccc3)CC2)O[C@@H]1CO | – | · | · | – | ·
O=C(NCC[C@H]1CC[C@H](NS(=O)(=O)c2cccc(F)c2)[C@H](CO)O1)c1cnccn1 | – | · | · | – | ·
COc1ccc(C)cc1NCc1ccc([N+](=O)[O-])cc1 | – | – | – | – | ·
CC(=O)Nc1ccccc1C(=O)C(=O)Nc1cccc(Br)c1 | · | – | · | · | ·
N#C/C(=C\c1ccc(-c2ccc(C(=O)O)cc2)o1)C(=O)NCC1CCCO1 (configuration not stated) | · | 54 | · | · | –
CCN1C(=O)c2ccccc2S(=O)(=O)c2ccc(C(=O)NC(C)C)cc21 | – | 52 | – | – | –
COc1ccc(NC(=O)COC(=O)c2ccc3ccccc3n2)cc1 | · | – | – | – | ·
COc1ccc(-c2nnc(SCC(=O)c3ccc[nH]3)o2)cc1 | – | – | – | – | ·
C=CCn1c(SCC(=O)N2CCN(c3ccccc3)CC2)nnc1-c1ccco1 | – | 84 | – | – | –
C[C@H](CO)N1C[C@H](C)[C@@H](CN(C)S(=O)(=O)c2ccc(Cl)cc2)OCCCC[C@H](C)Oc2ccc(NC(=O)CCCN(C)C)cc2C1=O | – | · | – | – | ·
C[C@@H]1CN([C@H](C)CO)S(=O)(=O)c2ccc(C3=CCCCC3)cc2O[C@H]1CN(C)C(=O)Nc1ccc2c(c1)OCO2 | – | · | – | – | ·
COCCCN1C(=O)C(=O)/C(=C(/O)c2ccc(C)cc2)C1c1ccccc1 (configuration not stated) | – | – | – | · | ·
CCN(CC)C(=O)C1CCCN(Cc2ccc(OC)c(C)c2C)C1 (configuration not stated) | – | 53 | – | – | –
C[C@@H](O)C#Cc1cnc2c(c1)C(=O)N([C@@H](C)CO)C[C@H](C)[C@@H](CN(C)C(=O)Nc1ccc(F)cc1)O2 | – | · | – | – | ·
O=C(Nc1ccccc1)OCCCCOC(=O)Nc1ccccc1 | – | 55 | – | – | –
CN(C)C(=O)C[C@@H]1CC[C@H]2[C@@H](COc3ccc(NC(=O)C4CC4)cc3C(=O)N2C)O1 | – | · | – | – | ·
Cc1ccc(S(=O)(=O)N[C@@H]2CC[C@H](CCNC(=O)C3CC3)O[C@H]2CO)cc1 | – | · | · | – | ·
SMILES | PglD inh | NSD2 HMT inh | miR122 inh | Statin myotox sup | AlphaScreen art
Cc1noc(C)c1NC(=O)Nc1ccc2c(c1)CC(=O)N([C@@H](C)CO)C[C@@H](C)[C@@H](CN(C)C)O2 | – | · | – | – | ·
COc1ccc(CC(=O)NC2CCCCCC2)c(OC)c1 | – | 77 | · | – | –
C[C@@H]1CN([C@@H](C)CO)C(=O)Cc2cc(NC(=O)Cc3cn(C)c4ccccc34)ccc2O[C@@H]1CN(C)Cc1ccc(C(F)(F)F)cc1 | – | · | – | – | ·
Nc1ccc2nn(-c3cc([N+](=O)[O-])ccc3O)nc2c1 | – | 79 | – | – | –
Cn1c(=O)[nH]c(=O)c2c1nc(N/N=C/c1ccncc1)n2Cc1ccc(F)cc1 | – | 62.4 | – | · | –
O=c1c2ccccc2nc(COc2ccccc2)n1/N=C/c1ccc(O)c(O)c1 | – | 65 | – | – | –
Cc1cc(C)c2c(c1)N[C@H](c1cccs1)[C@@H]1CCO[C@H]21 | – | 50.2 | – | – | –
O=C1C(Cl)=C(N2CCC(C(=O)O)CC2)C(=O)c2ccccc21 | · | 102 | – | – | –
Cc1cccc2cc(C(=O)CS(=O)(=O)c3ccc(Cl)cc3)c(=O)oc12 | · | – | · | · | ·
COc1ccc(/C=N/NC(=O)c2cc(O)c(O)c(O)c2)cc1Cn1cc([N+](=O)[O-])cn1 | · | 73 | · | · | 8.6µM
O=C1C=C(N(CCO)Cc2ccccc2)c2ccccc2C1=O | – | 76 | – | – | –
Cc1cc(=O)n2[nH]c(-c3ccco3)nc2n1 | – | 68 | – | – | –
Cc1ccc(S(=O)(=O)N[C@@H]2CC[C@H](CCNC(=O)C3CCCC3)O[C@H]2CO)cc1 | – | · | – | – | ·
O=C(C[C@@H]1CC[C@H]2[C@@H](COC[C@H](O)CN2S(=O)(=O)c2ccccc2)O1)N1CCOCC1 | – | · | – | – | ·
NC(=O)c1cccc(S(=O)(=O)N2CCCCC2)c1 | · | – | – | – | ·
COc1cccc(CNc2cccc3cccnc23)c1O | – | 50 | – | ? | –
CC(C)(C)CN1CCNC(=O)C1CC(=O)N1CCC(C(=O)N2CCOCC2)CC1 (configuration not stated) | · | 79 | · | · | –
CC1(C)Cc2sc3c(=O)[nH]c(=S)[nH]c3c2CO1 | · | 75 | – | – | –
C[C@@H]1CN([C@@H](C)CO)C(=O)c2cc(NC(=O)CCC(F)(F)F)ccc2O[C@@H](C)CCCCO[C@@H]1CN(C)C(=O)CCC(F)(F)F | – | · | – | · | ·
O=C(CSc1n[nH]c(-c2ccncc2)n1)Nc1ccc(Cl)cc1 | · | – | – | – | ·
N#C/C(=C\c1ccc(N2CCOCC2)o1)C(=O)NCC1CCCO1 (configuration not stated) | · | – | – | – | ·
Cc1ccccc1N(C(=O)c1snc(C(N)=O)c1N)C(C)C(=O)NC1CCCCC1 (configuration not stated) | – | 78.2 | · | – | –
CCC(=O)N[C@H]1CC[C@@H](CC(=O)OC)O[C@@H]1CO | – | · | – | – | ·
Cc1ccc(S(=O)(=O)c2c(N)n(CCCN(C)C)c3nc4ccccc4nc23)cc1 | – | – | – | – | ·
COc1ccc(C2=NNC(c3cccs3)=Nc3ccc(OC)cc32)cc1 | – | 51 | – | – | –
SMILES | PglD inh | NSD2 HMT inh | miR122 inh | Statin myotox sup | AlphaScreen art
Brc1ccc2[nH]c3c(c2c1)CCC3 | – | – | – | – | ·
CC1=NN(c2ccccc2)C(=O)/C1=C/N(C)C | – | 71 | · | · | –
O=C(NC(=S)NNC(=O)c1ccccc1O)c1ccccc1 | – | – | – | – | ·
O=c1c2cnn(-c3ccc(F)cc3)c2ncn1Cc1cccnc1 | – | – | – | – | ·
Cc1cccnc1NC(=O)c1ccc(S(=O)(=O)N2CC(C)OC(C)C2)cc1 (configuration not stated) | – | 50 | – | – | –
COc1ccccc1NC(=O)N1C[C@H]2[C@@H](c3ccccc31)[C@H](CO)N2C(=O)C1CCCC1 | – | · | – | – | ·
COc1cc(CCNC2=CC(=O)c3ncccc3C2=O)ccc1O | · | 127.8 | – | · | –
COc1ccc(C(=O)Nc2c3c(nn2-c2ccc(Cl)cc2)CS(=O)(=O)C3)cc1 | – | 69 | – | – | –
